The values below come from PubChem BioAssay (NCI).

The nature of experiment [1]: NCI Yeast Anticancer Drug Screen. Data for the rad50 strain (AID 155).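 Note: 0% = growth of vehicle-only cultures of the same strain.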 To be noted: S. cerevisiae rad50 strain growth inhibition, stronger effect = higher value. The procedure, abridged:
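A DNA repair-deficient yeast mutant serves as the test organism; compound-induced growth inhibition is calculated against vehicle-treated cells.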

Experiment [2] is described as follows: NCI Yeast Anticancer Drug Screen. Data for the mec2-1 strain (AID 157). To be noted: S. cerevisiae mec2-1 strain, stronger effect = higher value. The procedure, abridged:
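Readout is yeast growth inhibition, normalised to vehicle-treated controls, in the mec2-1 strain exposed to compound.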

Experiment [3] in a line: NCI Yeast Anticancer Drug Screen. Data for the sgs1 mgt1 strain (AID 161).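 Note: 0% = growth of cultures given vehicle only.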 To be noted: S. cerevisiae sgs1 mgt1 strain, stronger effect = higher value. The procedure, abridged:
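Compounds are added to genetically altered yeast, and growth is compared with cultures given vehicle alone to give percent inhibition.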

Experiment [4] is described as follows: NCI Yeast Anticancer Drug Screen. Data for the cln2 rad14 strain (AID 165).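 Note: 0% = growth equal to vehicle treated cultures.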 To be noted: S. cerevisiae cln2 rad14 strain, stronger effect = higher value. A digest of the protocol:
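Relative to vehicle controls, growth inhibition of compound-treated cln2 rad14 yeast was recorded.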

The nature of experiment [5]: NCI Yeast Anticancer Drug Screen. Data for the bub3 strain (AID 167). The following applies: S. cerevisiae bub3 mutant strain, stronger effect = higher value. A digest of the protocol: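 Inhibition values come from growth of compound-treated mutant yeast normalised to vehicle-treated controls.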
Experiment [6] can be described thus: NCI Yeast Anticancer Drug Screen. Data for the mlh1 rad18 strain (AID 175). The following applies: S. cerevisiae mlh1 rad18 strain growth inhibition, stronger effect = higher value. The procedure, abridged:
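Test agents were incubated with a yeast strain of defined genotype (DNA damage repair defect). Inhibition of growth was derived by comparison with vehicle-exposed cultures.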

Where [7] appears, read: at 5.0 µM (retest, dose inferred, filed as 0.5).
The mark [8] stands for this setting: at 50.0 µM (retest, dose inferred, filed as 5.0).

The panel holds about 79,000 compounds, 15% with a hit somewhere; the sample as a whole holds those more often. Unmarked numbers belong to inactive results. Activity calls are given as the source filed them. Cut-off read from the data, not from the text of the source: active = growth inhibition above about 70%; inactive = the rest.

Consider `CCCCN(CCCC)CCc1ccc(OC(=O)c2ccc(N)cc2)cc1`, for which the growth inhibition was 27% in experiment [1] (setting [7]); 76% (active) in experiment [1] (setting [8]); 82.5% (active) in experiment [1] (at 50.0 µM); 23% in experiment [2] (setting [7]); 80% (active) in experiment [2] (setting [8]); 70.7% (active) in experiment [2] (at 50.0 µM). Besides, the growth inhibition in experiment [3] (setting [7]) is 46%; in experiment [3] (setting [8]) it was 90% (active); in experiment [3] (at 50.0 µM) it was 91.2% (active); in experiment [4] (setting [7]), 42%; in experiment [4] (setting [8]) it was 73% (active); in experiment [4] (at 50.0 µM), 90.2% (active). The growth inhibition in experiment [5] (setting [7]) is 50%; in experiment [5] (setting [8]), 84% (active); in experiment [5] (at 50.0 µM), 79% (active); in experiment [6] (setting [7]) it was 32%; in experiment [6] (setting [8]), 78% (active); in experiment [6] (at 50.0 µM), 84.8% (active).

In the case of `[C-]#[O+].[C-]#[O+].[C-]#[O+].[CH3][Sn]([c]1ccccc1)[c]1ccccc1.[Co].c1ccc([PH+](c2ccccc2)c2ccccc2)cc1`, the growth inhibition in experiment [1] (setting [7]) was 99% (active); in experiment [1] (setting [8]), 99% (active); in experiment [1] (at 50.0 µM), 99.5% (active); in experiment [2] (setting [7]), 99% (active); in experiment [2] (setting [8]) it was 100% (active); in experiment [2] (at 50.0 µM), 99.5% (active). Besides, the growth inhibition is 99% (active) in experiment [3] (setting [7]); 100% (active) in experiment [3] (setting [8]); 99.5% (active) in experiment [3] (at 50.0 µM); 99% (active) in experiment [4] (setting [7]); 99% (active) in experiment [4] (setting [8]); 99% (active) in experiment [4] (at 50.0 µM). The growth inhibition in experiment [5] (setting [7]) was 99% (active); in experiment [5] (setting [8]), 99% (active); in experiment [5] (at 50.0 µM), 99.5% (active); in experiment [6] (setting [7]), 99% (active); in experiment [6] (setting [8]), 99% (active); in experiment [6] (at 50.0 µM) it was 99.3% (active).

Take `O/N=C/c1ccc2c(c1)OCO2`: the growth inhibition in experiment [1] (setting [7]) is 91% (active); in experiment [1] (setting [8]), 99% (active); in experiment [1] (at 50.0 µM), -1.6%; in experiment [2] (setting [7]), 100% (active); in experiment [2] (setting [8]) it was 100% (active); in experiment [2] (at 50.0 µM) it was -1.95%. Further, the growth inhibition in experiment [3] (setting [7]) was 46%; in experiment [3] (setting [8]) it was 100% (active); in experiment [3] (at 50.0 µM), 38.3%; in experiment [4] (setting [7]), 35%; in experiment [4] (setting [8]) it was 99% (active); in experiment [4] (at 50.0 µM), -34.2%. Also, the growth inhibition in experiment [5] (setting [7]) is 98% (active); in experiment [5] (setting [8]), 99% (active); in experiment [5] (at 50.0 µM) it was 4.25%; in experiment [6] (setting [7]) it was 99% (active); in experiment [6] (setting [8]), 99% (active); in experiment [6] (at 50.0 µM), -14.1%.

Regarding `C/C(=N\NS(=O)(=O)c1ccc(C)cc1)C(CN1CCOCC1)C(c1ccccc1)c1c(O)c2ccccc2oc1=O` (stereo unspecified), the growth inhibition in experiment [1] (setting [7]) was 15%; in experiment [1] (setting [8]), 15%; in experiment [1] (at 50.0 µM) it was 88.5% (active); in experiment [2] (setting [7]), 4%; in experiment [2] (setting [8]), 4%; in experiment [2] (at 50.0 µM) it was 85.8% (active). The growth inhibition in experiment [3] (setting [7]) was 15%; in experiment [3] (setting [8]), 15%; in experiment [3] (at 50.0 µM), 87.4% (active); in experiment [4] (setting [7]) it was 5%; in experiment [4] (setting [8]) it was 5%; in experiment [4] (at 50.0 µM) it was 89.2% (active). Also, the growth inhibition in experiment [5] (setting [7]) is 3%; in experiment [5] (setting [8]), 3%; in experiment [5] (at 50.0 µM), 83.7% (active); in experiment [6] (setting [7]) it was 9%; in experiment [6] (setting [8]), 9%; in experiment [6] (at 50.0 µM), 87.6% (active).

As to `C=C1C(C)C2C(Cc3ccccc3)NC(=O)C23C(OC(C)=O)C=CC(C)(O)C(=O)C(C)C/C=C/C3C1O` (stereo unspecified), the growth inhibition is 72% (active) in experiment [1] (setting [7]); 96% (active) in experiment [1] (setting [8]); 88.8% (active) in experiment [1] (at 50.0 µM); 57% in experiment [2] (setting [7]); 96% (active) in experiment [2] (setting [8]); 90.1% (active) in experiment [2] (at 50.0 µM). Also, the growth inhibition in experiment [3] (setting [7]) is 58%; in experiment [3] (setting [8]), 97% (active); in experiment [3] (at 50.0 µM), 89.2% (active); in experiment [4] (setting [7]), 80% (active); in experiment [4] (setting [8]), 96% (active); in experiment [4] (at 50.0 µM) it was 85.2% (active). For the same compound, the growth inhibition in experiment [5] (setting [7]) is 71% (active); in experiment [5] (setting [8]) it was 98% (active); in experiment [5] (at 50.0 µM) it was 84% (active); in experiment [6] (setting [7]), 80% (active); in experiment [6] (setting [8]), 96% (active); in experiment [6] (at 50.0 µM), 84.1% (active).

Take `C[C@]12CC/C(=N\OC(=O)Nc3ccccc3)C=C1CC[C@@H]1C2CC[C@@]2(C)C1CC[C@@H]2OC(=O)Nc1ccccc1` (stereo partly specified): the growth inhibition in experiment [1] (setting [7]) was -7%; in experiment [1] (setting [8]) it was 71% (active); in experiment [1] (at 50.0 µM), 47.2%; in experiment [2] (setting [7]), -2%; in experiment [2] (setting [8]) it was 71% (active); in experiment [2] (at 50.0 µM) it was 95% (active). For the same compound, the growth inhibition in experiment [3] (setting [7]) was 1%; in experiment [3] (setting [8]), 86% (active); in experiment [3] (at 50.0 µM), 4%; in experiment [4] (setting [7]) it was -5%; in experiment [4] (setting [8]) it was 47%; in experiment [4] (at 50.0 µM) it was 31.9%. The growth inhibition was -8% in experiment [5] (setting [7]); 65% in experiment [5] (setting [8]); 93.1% (active) in experiment [5] (at 50.0 µM); -4% in experiment [6] (setting [7]); 87% (active) in experiment [6] (setting [8]); 89% (active) in experiment [6] (at 50.0 µM).

For the compound `Cn1cc(/C=C/[N+](=O)[O-])c2ccccc21`, the growth inhibition is 7% in experiment [1] (setting [7]); 95% (active) in experiment [1] (setting [8]); 97.1% (active) in experiment [1] (at 50.0 µM); -2% in experiment [2] (setting [7]); 96% (active) in experiment [2] (setting [8]); 97.3% (active) in experiment [2] (at 50.0 µM). Moreover, the growth inhibition in experiment [3] (setting [7]) is 2%; in experiment [3] (setting [8]), 97% (active); in experiment [3] (at 50.0 µM) it was 98.4% (active); in experiment [4] (setting [7]) it was 26%; in experiment [4] (setting [8]) it was 98% (active); in experiment [4] (at 50.0 µM), 96.5% (active). Also, the growth inhibition in experiment [5] (setting [7]) is 22%; in experiment [5] (setting [8]) it was 97% (active); in experiment [5] (at 50.0 µM) it was 97.7% (active); in experiment [6] (setting [7]), 19%; in experiment [6] (setting [8]) it was 97% (active); in experiment [6] (at 50.0 µM), 97.3% (active).
